# Measured values: PubChem BioAssay (NCI)
# Where “and” joins values, the source holds several entries; their conditions need not be identical. Equal entries are not always repeated. This is part of a sample that, as a whole, favours compounds with a hit. Of some 79,000 tested, about 15% had one in any assay. Values without a mark were called inactive. Calls of active or inactive are those of the source. No stated cut-off is given here; in the data, active means growth inhibition above about 70%; inactive means the rest.
# Columns and labels:
# [1] = NCI Yeast Anticancer Drug Screen. Data for the rad50 strain (AID 155);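 further: 0% = growth of vehicle-only cultures of the same strain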; settings: S. cerevisiae rad50 strain growth inhibition, active compounds read high; at 50.0 µM unless noted
# How it was run: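 Readout: growth inhibition relative to vehicle-treated cultures. Compound exposure was carried out in a genetically defined yeast strain deficient in DNA damage repair.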
# [2] = NCI Yeast Anticancer Drug Screen. Data for the mec2-1 strain (AID 157); settings: S. cerevisiae mec2-1 strain, active compounds read high; at 50.0 µM unless noted
# How it was run: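 Compounds were applied to mec2-1 yeast cells. Their growth was then compared with that of vehicle-treated cultures to give growth inhibition.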
# [3] = NCI Yeast Anticancer Drug Screen. Data for the sgs1 mgt1 strain (AID 161);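 further: 0% = growth of cultures given vehicle only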; settings: S. cerevisiae sgs1 mgt1 strain, active compounds read high; at 50.0 µM unless noted
# How it was run: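 Compounds are added to genetically altered yeast, and growth is compared with cultures given vehicle alone to give percent inhibition.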
# [4] = NCI Yeast Anticancer Drug Screen. Data for the cln2 rad14 strain (AID 165);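 further: 0% = growth equal to vehicle treated cultures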; settings: S. cerevisiae cln2 rad14 strain, active compounds read high; at 50.0 µM unless noted
# How it was run: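 Strain: cln2 rad14 yeast, altered in cell cycle control and DNA damage repair. Read-out: growth inhibition vs vehicle.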
# [5] = NCI Yeast Anticancer Drug Screen. Data for the bub3 strain (AID 167); settings: S. cerevisiae bub3 mutant strain, active compounds read high; at 50.0 µM unless noted
# How it was run: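 Readout: yeast growth inhibition, expressed relative to vehicle-only wells. The test organism is a mutant strain from a panel with lesions in DNA repair or checkpoint genes.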
# [6] = NCI Yeast Anticancer Drug Screen. Data for the mlh1 rad18 strain (AID 175); settings: S. cerevisiae mlh1 rad18 strain growth inhibition, active compounds read high; at 50.0 µM unless noted
# How it was run: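 A repair-deficient yeast strain is exposed to test compound, and growth is scored relative to vehicle-treated controls.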
Structure (SMILES),growth inhibition [1],growth inhibition [2],growth inhibition [3],growth inhibition [4],growth inhibition [5],growth inhibition [6]
COc1ccc2nc3cc(Cl)ccc3c(SCC(=O)Nc3ccccc3-c3ccccc3NC(=O)CSc3c4ccc(Cl)cc4nc4ccc(OC)cc34)c2c1,-0.1%,-2.9%,-3.05%,22.9%,2.5%,7.8%
O=C1c2cc([N+](=O)[O-])ccc2-c2ccc3c4ccc5c6c(ccc(c7ccc1c2c73)c64)C(=O)c1cc([N+](=O)[O-])ccc1-5,14%,-10.6%,-3.15%,21.4%,-35.2%,26.1%
O=C(Nc1ccc(F)cc1)c1ccc([N+](=O)[O-])cc1,0.5%,-1%,36.1%,-9.6%,19%,8.15%
CN(C)c1ccc(-c2nc(-c3cc4c(ccc5ccccc54)oc3=O)cs2)cc1,22.1%,15.6%,-7.55%,6.4%,-19.8%,-36%
COc1ccc(C)cc1Sc1ccc([N+](=O)[O-])cc1C,0.65%,-17.9%,-8.35%,-19.2%,8.95%,-19.2%
COc1ccc(NC(C)=O)cc1,24.8%,3.2%,2.7%,13.8%,11.8%,-11.1%
CC(C)Cc1c(C#N)c(C#N)c(N)n1Cc1ccccc1,3.05%,11.4%,-29%,-12%,-22.1%,-36.4%
O=c1c2ccccc2[nH]c(=S)n1CCc1ccccn1,2.35%,6.9%,64.6%,8.55%,14.3%,-7.65%
CC(=O)NC1=NC(=O)/C(=C/c2ccc3c(c2)OCO3)N1C,4.7%,2.85%,-3.3%,3%,5.5%,10.9%
NC(=S)N/N=C1/CN(c2ccc(Cl)c(Cl)c2)CC(=O)C1c1nc2ccccc2s1 (stereo not given),49.1%,28.6%,53%,26.1%,-0.65%,52.2%
O=C(NC(=S)Nc1ccccc1F)c1cccc([N+](=O)[O-])c1,26.1%,77.2% (active),79.2% (active),11.4%,49.7%,80% (active)
Cc1cc2ccccc2c(N=Cc2cc(Br)cc(Br)c2O)c1C#N,59.8%,87.5% (active),96.8% (active),60.2%,83.8% (active),97.8% (active)
C=CCSC[C@H](NC(=O)COc1ccccc1)C(=O)NC(C(=O)OCc1ccc([N+](=O)[O-])cc1)=C(C)C,45.8%,26.6%,24.6%,31.1%,39.4%,14.4%
CCOC(=O)[C@]12C3C=CC(C3)C1C(=O)C1OC12 (stereo not given in full),-29%,-26.8%,-19.3%,-0.5%,-26.6%,-45.1%
COCCCCCCCCCCCC(=O)O,-23.4%,1.3%,-46.2%,-0.15%,-21.2%,-63.7%
Cc1cccc(NC(=O)OC/C=C/c2ccccc2)c1,10.3%,70.5% (active),53.5%,0.65%,31.4%,4.95%
COCCN(CCOC)C(=O)Nc1ccc(Cl)cc1,4.6%,5.5%,10.4%,4.5%,0.8%,9.75%
CCOC(=O)/C(F)=C/c1ccc(C#N)cc1,29.3%,-19.9%,-4.25%,3.7%,8.35%,15.8%
COC1CCC2(C)C(CCC3C4CCC(OC(C)=O)C4(C)CCC32)O1 (stereo not given),1.65%,-9.55%,-9.45%,-6.7%,-1.95%,-14.8%
O=C(NCc1ccc(Cl)cc1)NC1CCCCC1,5.75%,36.9%,35.5%,2.7%,20.9%,46%

Structure (SMILES),growth inhibition [1],growth inhibition [2],growth inhibition [3],growth inhibition [4],growth inhibition [5],growth inhibition [6]
Cc1ccc(S(=O)(=O)N2C(=O)CCC2C(=O)O)cc1 (stereo not given),-0.95%,-5.65%,10.6%,-17.1%,2.2%,2.7%
CC(=O)OCC1CCCC(C)C1COC(C)=O (stereo not given),2%,-8.7%,-16.1%,-24.1%,20.3%,-2.95%
COc1ccc2[nH]c3c(=O)[nH]ncc3c2c1,-1.9%,-0.95%,-7.5%,-3.05%,9.8%,9.05%
O=C(Nc1ccc(-c2cn3ccccc3n2)cc1)c1ccccc1O,7.7%,-11.8%,20.6%,36.1%,10.2%,4.75%
OCC12OCC(C=CC1O)O2 (stereo not given),-13.2%,17.1%,-4.65%,1.2%,-0.15%,-8.5%
O=C1C(c2ccccc2)=C(c2ccccc2)C1(Cl)Cl,-5.95%,-6.1%,44.3%,37.6%,17.9%,88.4% (active)
CCC1(CC)SC=C(C)NC1=O,-4.65%,-1.65%,12.6%,-24.7%,-14.7%,6.75%
O=C(CCCN1CCC2(CC1)CC(=O)N(N1CCOCC1)C2=O)c1ccc(F)cc1,-4.65%,6.1%,2.75%,4.5%,-3.4%,14.9%
S=C(Nc1ccc2c(c1)oc1ccccc12)c1cccs1,35.1%,16.6%,-36.2%,-7.25%,-9.6%,-4.6%
CCOC(=O)c1ccc(O)c(NC(C)=O)c1,-11.7%,18.1%,0.15%,-42.5%,10%,-7.15%
CN(C)/N=C(\CBr)c1ccc([N+](=O)[O-])cc1,-1.8%,4.9%,6.75%,11.2%,-3%,5.4%
CCCCCCCCCCCC(=O)OC(COCCC(C)C)COCCC(C)C,-2.9%,-5.05%,-3.15%,-12.1%,-11.9%,12.1%
Cc1cc([N+](=O)[O-])cc(Br)c1N,23.1%,11.1%,-1.6%,3.25%,0.25%,25.4%
CCOC(=O)C(SC(S(=O)(=O)c1ccccc1)S(=O)(=O)c1ccccc1)C(=O)OCC,33.3%,-1.75%,21.2%,21.6%,-2.05%,25.6%
O=C(O)CC(CS(=O)O)C(=O)O (stereo not given),-9.65%,-11.2%,-13.4%,1.05%,1.15%,-3.7%
c1ccc2c(c1)ncn2Sn1cnc2ccccc21,1.8% and 2.7%,16.9% and -0.1%,3.8% and -3.35%,-12.4% and 15.5%,2.95% and 11.1%,6.9% and 20.9%
OCCCCC1CCCc2ccccc21 (stereo not given),17.3%,16.1%,3.15%,-4.55%,-1.85%,-3.45%
O=C(O)CN(CCO)CCN(CC(=O)O)CC(=O)O.[Fe+2],6%,-32%,-18.5%,18.6%,-14.5%,2.25%
O=C1OC(C2OC(=O)C(=O)C2C2CCCCCCC2=O)C(C2CCCCCCC2=O)C1=O (stereo not given),45.5%,9.15%,29.4%,32.9%,39.2%,26.4%
CCOc1ccc(N=Nc2c(N)nc(N)[nH]c2=O)cc1,26.3%,23.6%,17.4%,19.9%,-1.25%,24.1%
